The supplement of paper PMC7156485
Structures can show the parent of a compound that is named as a salt. ± gives the standard deviation of the averaged measurements.

Columns and labels:
Settings in all cases: concentration: 10 µM; 24 h
HCC1569 [1] = experiment: cell number relative to DMSO (% of DMSO); higher = more cells (less growth inhibition / toxicity)
Summary of the method: (§1)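 In 384-well plates holding 800 HCC1569 or TDF cells per well in RPMI with 10% FBS, compounds were tested at 10 µM for 24 h at 37 °C in triplicate. Fixation used 3.7% formaldehyde. Staining used a rabbit anti-H1.0 antibody with an AlexaFluor 647 secondary, plus DAPI. Each value, H1.0 nuclear intensity or cell number, is a median of replicates shown as percent of the plate control, and HCC1569 values were smoothed for positional effects.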

TDF [2] = experiment: as above
Summary of the method: as §1

TDF [3] = experiment: H1.0 immunofluorescence intensity relative to DMSO (% of DMSO); higher = stronger H1.0 induction, active = 120 or more
Summary of the method: as §1

HCC1569 [4] = experiment: H1.0 immunofluorescence intensity relative to DMSO (% of DMSO); higher = stronger H1.0 induction, active = 140 or more
Summary of the method: as §1
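For H1.0 immunofluorescence intensity relative to DMSO in this document: TDF is a line of transformed human dermal fibroblasts of mesenchymal origin.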
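For cell number relative to DMSO in this document: TDF denotes transformed human dermal fibroblasts of mesenchymal origin.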

SMILES	cell number (HCC1569 [1])	cell number (TDF [2])	H1.0 immunofluorescence intensity (TDF [3])	H1.0 immunofluorescence intensity (HCC1569 [4])
CCS(=O)(=O)Nc1cccc(C(=C2CCCCC2)c2cnc[nH]2)c1	99.6	101	94.6 (inactive)	92.5 (inactive)
COc1ccc2c(c1OC)C(=O)OC2C1c2cc3c(cc2CCN1C)OCO3 (stereo not drawn)	107	97.5	90.5 (inactive)	95.3 (inactive)
Nc1ccc(CCN2CCN(c3cccc(C(F)(F)F)c3)CC2)cc1	95.1	98.9	99.4 (inactive)	107 (inactive)
NC(C(=O)O)c1cc(=O)[nH]o1 (racemic)	104	103	92.2 (inactive)	92.6 (inactive)
CCCCCCCCCCCCCC(=O)OC1C(C)C2(O)C(C=C(CO)CC3(O)C(=O)C(C)=CC32)C2C(C)(C)C12OC(C)=O (stereo not drawn) [Phorbol 12-myristate 13-acetate]	99 ± 4.3	74.6 ± 8.8	125 (active)	125 (inactive)
C=CCN1CCC23c4c5ccc(O)c4OC2C(=NN=C2CCC4(O)C6Cc7ccc(O)c8c7C4(CCN6CC=C)C2O8)CCC3(O)C1C5 (stereo not drawn) [Naloxonazine]	99.6	89	105 (inactive)	117 (inactive)
CS(=O)(=O)O.O.Oc1ccc2c3c1OC1c4oc5ccccc5c4CC4(O)C(C2)N(CC2CC2)CCC314 (stereo not drawn) [Naltriben methanesulfonate hydrate]	98.9	101	92.8 (inactive)	119 (inactive)
C[N+]1(C)C2CCC1CC(OC(=O)C(CO)c1ccccc1)C2.O=[N+]([O-])[O-] (stereo not drawn) [Atropine methyl nitrate]	101	113	94.9 (inactive)	89.7 (inactive)
CC1CCC2(O)C3(C)CC4(O)OC2(C1O)C1(O)C3(O)C(OC(=O)c2ccc[nH]2)C(O)(C(C)C)C41C (stereo not drawn) [Ryanodine]	106	101	93 (inactive)	88 (inactive)
Cl.O=C1CCC2(O)C3Cc4ccc(O)c5c4C2(CCN3CC2CC2)C1O5 (stereo not drawn) [Naltrexone hydrochloride]	103	115	90.8 (inactive)	96 (inactive)
Cc1cccc(C)c1NC1=NCCCS1 [Xylazine]	106	106	95.4 (inactive)	106 (inactive)
CC(C)Oc1cccnc1N(C)C1CCN(Cc2ccc(I)cc2)CC1 [RBI-257 maleate]	100	98.1	94.8 (inactive)	102 (inactive)
O=c1[nH]c2ccccc2n1C1CCN(Cc2ccc(-c3nc4cc5[nH]cnc5cc4nc3-c3ccccc3)cc2)CC1 [Akt Inhibitor VIII, Isozyme-Selective, Akti-1/2]	75.9	81.2	105 (inactive)	131 (inactive)
CC[NH+](CC)CC.Nc1ncnc2c1ncn2C1OC2COP([O-])(=S)OC2C1O (stereo not drawn) [Rp-cAMPS triethylamine]	103	113	86 (inactive)	88.3 (inactive)
O=C1CCCC2C3CCCN4CCCC(CN12)C34 (stereo not drawn) [Matrine]	100	94.7	99.3 (inactive)	94.6 (inactive)
C=CCc1cc(OC)c2c(c1)OCO2 [Myristicin]	104	103	104 (inactive)	81.5 (inactive)
CCN1CC2(C)CCC(O)C34C5CC6C(OC)CC(O)(C(CC23)C14)C5C6O (stereo not drawn) [Karakoline]	103.2 ± 0.75	99.5 ± 1.5	96.4 (inactive)	99.8 (inactive)
O=C1Nc2ccc3ncsc3c2C1=Cc1cnc[nH]1 [PKR Inhibitor]	61.1	17	112 (inactive)	136 (inactive)
C=C(C)C1C2OC(=O)C1C1(O)CC3OC34C(=O)OC2C14C (stereo not drawn) [Picrotoxinin]	105	105	95.4 (inactive)	90.9 (inactive)
CCC1C=CC=CCC(C)C(O)C(C)(O)C(=O)C(C)C(O)C(C)C(=O)C(C)C(O)C(C)C=CC(=O)OC2C(C)C(CC1)OC1(CCC(C)C(CC(C)O)O1)C2C (stereo not drawn) [Oligomycin A]	79.8 ± 16	87 ± 27	93.9 (inactive)	114 (inactive)
CCCN(CCC)C1CCc2c(F)ccc(O)c2C1.Cl (stereo not drawn) [R(+)-UH-301 hydrochloride]	103	109	89.2 (inactive)	101 (inactive)
COc1cc2c(cc1O)CC1c3c(cc(O)c(OC)c3-2)CCN1C (stereo not drawn) [Boldine]	103	103	105 (inactive)	99.9 (inactive)
